A short description of test [1]: qHTS assay to identify small molecule antagonists of the glucocorticoid receptor (GR) signaling pathway - cell viability counter screen (AID 720693). Further: nearly all actives have a fitted effect of over 55% in size. Background: qHTS replaces the single test concentration by a dilution series.
Test [2] can be described thus: qHTS assay for identifying genotoxic compounds that show differential cytotoxicity against isogenic chicken DT40 cell lines with known DNA damage response pathways - wild type cell line (AID 743012). Further: nearly all actives have a fitted effect of over 60% in size. Further: potency means the concentration at half of the fitted maximal effect. In a few lines: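 Viability of DNA repair-proficient chicken DT40 cells was assessed by CellTiter-Glo luminescence following 40 h compound exposure at 37 C/5% CO2.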
The nature of test [3]: qHTS assay for identifying genotoxic compounds that show differential cytotoxicity against isogenic chicken DT40 cell lines with known DNA damage response pathways - Rad54/Ku70 mutant cell line (AID 743015). Further: nearly all actives have a fitted effect of over 60% in size. Further: potency means the concentration at half of the fitted maximal effect.
The nature of test [4]: qHTS assay to identify small molecule antagonists of the androgen receptor (AR) signaling pathway - cell viability counter screen (AID 743033; further: nearly all actives have a fitted effect of over 45% in size).
Test [5] can be described thus: qHTS assay to identify small molecule antagonists of the androgen receptor (AR) signaling pathway using the MDA cell line - cell viability counter screen (AID 743041; further: nearly all actives have a fitted effect of over 45% in size). In a few lines:
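In this qHTS counter assay, fluorescence intensity after CellTiter-Fluor addition indicated viability of MDA-kb2 AR-luc cells given compounds and R1881 for 16 h at 37C.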

A short description of test [6]: qHTS assay to identify small molecule antagonists of the thyroid receptor (TR) signaling pathway - cell viability counter screen (AID 743064). Further: nearly all actives have a fitted effect of over 50% in size. In a few lines: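 Viability of T3-stimulated (1 nM final) GH3.TRE-Luc cells is measured by CellTiter-Fluor fluorescence after 23.5 h compound exposure at 37 °C plus 30 min reagent incubation.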
Test [7] is described as follows: qHTS assay to identify small molecule antagonists of the thyroid receptor (TR) signaling pathway (AID 743065). Further: series mostly up to about 70 µM; nearly all actives have a fitted effect of over 55% in size. The procedure, abridged:
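GH3.TRE-Luc rat pituitary cells carrying two TR response elements driving luciferase were plated for 4 h, given compound plus 1 nM T3 (final), and incubated 23.5 h at 37 C. ONE-Glo luminescence measured reporter inhibition; CellTiter-Fluor fluorescence tracked cytotoxicity.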

For test [8], the system named is thyroid hormone receptor (rat, GH3 cells). Nature of the test: qHTS assay to identify small molecule agonists of the thyroid receptor (TR) signaling pathway (AID 743066; calls by dose curve).
In test [9] the target is Estrogen receptor (Homo sapiens) (UniProt P03372). Nature of the test: qHTS assay to identify small molecule antagonists of the estrogen receptor alpha (ER-alpha) signaling pathway (AID 743069; active means well fitted curve in the direction sought with a large enough effect in the signal ratio in the repeat runs, not every such curve was filed as active; the % refers to the signal ratio). In a few lines: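 A 17beta-estradiol challenge was applied right after compound transfer to ER-alpha-UAS-bla HEK293 cells previously kept in charcoal-stripped serum. Plates stood 18 hr at 37C and 5% CO2; fluorescence was read following 2 hr FRET substrate loading at room temperature.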

Test [10] can be described thus: qHTS assay to identify small molecule antagonists of the estrogen receptor alpha (ER-alpha) signaling pathway - cell viability counter screen (AID 743074; calls by dose curve;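 further: HEK293 cells carrying ER-alpha-UAS-bla reporter stimulated with 17beta-estradiol; nearly all actives have a fitted effect of over 45% in size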).
For test [11], the target named is Estrogen receptor (Homo sapiens) (UniProt P03372). Nature of the test: qHTS assay to identify small molecule agonists of the estrogen receptor alpha (ER-alpha) signaling pathway (AID 743075; calls by dose curve;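 further: HEK293 GripTite cells with ER-alpha and UAS-driven beta-lactamase reporter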).
The target is the same in test [12]. Nature of the test: qHTS assay to identify small molecule agonists of the estrogen receptor alpha (ER-alpha) signaling pathway using the BG1 cell line (AID 743079). Further: nearly all actives have a fitted effect of over 20% in size. Further: potency means the concentration at half of the fitted maximal effect.
Test [13] is described as follows: qHTS assay to identify small molecule antagonists of the estrogen receptor alpha (ER-alpha) signaling pathway using the BG1 cell line (AID 743080; calls by dose curve;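 further: BG1 cells stimulated with 17beta-estradiol alongside compound; nearly all actives have a fitted effect of over 25% in size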; further: potency means the concentration at half of the fitted maximal effect). In a few lines: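 Luminescence from a 4×ERE-luciferase reporter in BG1-Luc-4E2 cells served as read-out. Cells, pre-cultured 5 days in stripped-serum phenol-red-free medium, were exposed to compound with 17beta-estradiol co-stimulation for 21.5 h at 37 C.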

Test [14] can be described thus: qHTS assay to identify small molecule antagonists of the estrogen receptor alpha (ER-alpha) signaling pathway using the BG1 cell line - cell viability counter screen (AID 743081).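 Further: compound given together with 17beta-estradiol as the ER stimulus; series mostly up to about 70 µM; nearly all actives have a fitted effect of over 45% in size.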
In a further test the target is Aromatase (Homo sapiens) (UniProt P11511). Nature of the test: qHTS assay to identify aromatase inhibitors (AID 743083). Further: series mostly up to about 70 µM; nearly all actives have a fitted effect of over 55% in size.
Test [15] in a line: qHTS assay for identifying genotoxic compounds that show differential cytotoxicity against isogenic chicken DT40 cell lines with known DNA damage response pathways - Rev3 mutant cell line (AID 743014). Further: nearly all actives have a fitted effect of over 55% in size. Further: potency means the concentration at half of the fitted maximal effect.
Test [16] has as its target Androgen receptor (Homo sapiens) (UniProt P10275). Nature of the test: qHTS assay to identify small molecule agonists of the androgen receptor (AR) signaling pathway (AID 743036; active means well fitted activation curve with a large enough effect in the signal ratio in the repeat runs, with a control signal flat, not every such curve was filed as active; the % refers to the signal ratio). In a few lines:
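Screening used 2,000 AR-bla HEK293 cells per well, treated 16 h at 37C with test compounds in DMSO alongside positive and DMSO-only controls; beta-lactamase activity was then read by LiveBLAzer B/G FRET fluorescence after 2 h at room temperature.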

Test [17] has the same target. Nature of the test: qHTS assay to identify small molecule agonists of the androgen receptor (AR) signaling pathway using the MDA cell line (AID 743040; further: nearly all actives have a fitted effect of over 20% in size). The procedure, abridged: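 Cell-based luciferase reporter: MDA-kb2, MMTV promoter (AR + GR response elements). 16 h compound exposure at 37C; ONE-Glo, 30 min RT, luminescence.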
Test [18] shares this target. Nature of the test: qHTS assay to identify small molecule antagonists of the androgen receptor (AR) signaling pathway using the MDA cell line (AID 743042; further: nearly all actives have a fitted effect of over 55% in size). The procedure, abridged:
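MDA-kb2 cells (human breast carcinoma, stably carrying an MMTV-luciferase reporter responsive to AR and GR) were plated at 3,000 cells/well and preincubated 5 hr at 37C, then given compound plus R1881 agonist for 16 h. ONE-Glo luminescence was read.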

SMILES strings stand for the structures. Several values for one entry are separate records, joined by “and”; a condition that tells them apart may be missing. Equal values may be shown once. Results filed as inconclusive are left out. Where a structure was tested more than once in an assay, its records may differ in their call. Activity calls are given as the source filed them. Unless noted, the call rests on the fitted dose curve; in most records, active means well fitted curve in the direction sought with a large enough effect in the repeat runs; inconclusive means weak or mixed curves; inactive means no such curve, though single readings can be large; an effect the other way counts as inactive or inconclusive.

Estrogen receptor (Homo sapiens), sequence (P03372 whole entry, looked up): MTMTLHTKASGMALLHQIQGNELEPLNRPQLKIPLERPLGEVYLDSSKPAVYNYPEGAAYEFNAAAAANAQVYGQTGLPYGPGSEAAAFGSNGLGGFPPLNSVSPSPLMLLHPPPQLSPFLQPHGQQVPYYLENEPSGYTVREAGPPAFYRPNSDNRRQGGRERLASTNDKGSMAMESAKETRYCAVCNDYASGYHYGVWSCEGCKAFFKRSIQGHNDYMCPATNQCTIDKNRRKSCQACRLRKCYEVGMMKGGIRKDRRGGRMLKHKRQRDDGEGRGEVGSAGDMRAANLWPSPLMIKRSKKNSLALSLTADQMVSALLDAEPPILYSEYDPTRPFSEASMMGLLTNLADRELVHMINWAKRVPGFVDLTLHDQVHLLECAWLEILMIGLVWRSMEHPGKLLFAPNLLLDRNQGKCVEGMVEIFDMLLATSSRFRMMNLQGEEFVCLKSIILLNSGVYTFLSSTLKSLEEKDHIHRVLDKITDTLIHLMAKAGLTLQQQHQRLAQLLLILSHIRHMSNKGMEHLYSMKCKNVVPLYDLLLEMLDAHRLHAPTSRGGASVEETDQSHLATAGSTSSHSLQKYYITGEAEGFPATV
Aromatase (Homo sapiens), sequence (P11511 whole entry, looked up): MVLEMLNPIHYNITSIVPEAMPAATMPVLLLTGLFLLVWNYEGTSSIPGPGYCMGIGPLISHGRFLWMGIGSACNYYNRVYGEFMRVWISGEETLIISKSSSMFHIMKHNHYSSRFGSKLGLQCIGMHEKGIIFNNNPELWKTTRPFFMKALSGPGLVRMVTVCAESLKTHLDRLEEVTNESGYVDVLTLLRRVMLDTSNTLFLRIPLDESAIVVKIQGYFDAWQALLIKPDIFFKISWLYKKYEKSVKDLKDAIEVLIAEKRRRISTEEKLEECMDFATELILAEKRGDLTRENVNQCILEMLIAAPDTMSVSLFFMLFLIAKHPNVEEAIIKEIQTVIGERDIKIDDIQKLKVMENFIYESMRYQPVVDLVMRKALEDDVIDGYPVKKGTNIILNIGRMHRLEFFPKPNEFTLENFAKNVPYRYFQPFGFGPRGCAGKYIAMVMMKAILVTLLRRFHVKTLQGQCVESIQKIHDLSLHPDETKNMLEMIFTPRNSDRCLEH
Androgen receptor (Homo sapiens), sequence (P10275 whole entry, looked up): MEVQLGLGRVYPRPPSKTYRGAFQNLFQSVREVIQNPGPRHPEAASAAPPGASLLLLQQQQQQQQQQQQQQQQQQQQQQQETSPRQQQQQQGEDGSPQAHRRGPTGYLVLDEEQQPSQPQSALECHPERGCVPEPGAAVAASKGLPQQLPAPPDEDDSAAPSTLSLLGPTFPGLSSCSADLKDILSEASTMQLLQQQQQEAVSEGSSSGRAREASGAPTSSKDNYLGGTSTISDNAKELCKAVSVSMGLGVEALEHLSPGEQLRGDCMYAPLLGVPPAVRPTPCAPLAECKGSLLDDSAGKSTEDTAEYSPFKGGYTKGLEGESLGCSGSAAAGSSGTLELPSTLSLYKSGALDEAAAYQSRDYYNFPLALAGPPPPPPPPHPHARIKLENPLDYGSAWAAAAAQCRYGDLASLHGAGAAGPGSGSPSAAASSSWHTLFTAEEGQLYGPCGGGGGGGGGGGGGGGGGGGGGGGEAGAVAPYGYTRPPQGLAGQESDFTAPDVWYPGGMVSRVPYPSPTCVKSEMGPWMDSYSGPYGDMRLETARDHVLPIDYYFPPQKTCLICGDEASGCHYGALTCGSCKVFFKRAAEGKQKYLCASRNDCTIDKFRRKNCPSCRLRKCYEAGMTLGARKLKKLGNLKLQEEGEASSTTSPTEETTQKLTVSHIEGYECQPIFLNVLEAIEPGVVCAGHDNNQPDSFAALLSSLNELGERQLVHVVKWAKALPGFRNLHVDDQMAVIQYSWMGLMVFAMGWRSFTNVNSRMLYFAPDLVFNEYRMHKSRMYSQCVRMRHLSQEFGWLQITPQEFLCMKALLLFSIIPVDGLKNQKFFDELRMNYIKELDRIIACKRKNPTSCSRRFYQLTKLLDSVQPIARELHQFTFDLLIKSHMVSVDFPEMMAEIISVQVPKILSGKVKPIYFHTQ

`CC1(C)S[C@@H]2[C@H](N3C(=O)C(c4ccccc4)NC3(C)C)C(=O)N2[C@H]1C(=O)O` (some centres undefined): the Potency result in test [1], in test [2], in test [3], in [4], in test [5] and in test [6] was “inactive” each time. For the same molecule, the Potency entry in test [7], in test [8], in [9], in test [10], in test [11] and in [12] was “inactive” throughout. Further, the Potency entry (in [13]; in test [14]; with Aromatase (Homo sapiens)) was “inactive” each time.
As to `Nc1nc(NC2CC2)c2ncn([C@@H]3C=C[C@@H](CO)C3)c2n1`, the Potency entry in [1], in test [2], in [3], in test [4], in test [5] and in [6] was “inactive” in each case. Besides, the Potency result in [7], in test [8], in test [9], in test [10], in test [11] and in test [14] was “inactive” each time. Also, the Potency entry with Aromatase (Homo sapiens) is “inactive”. Further, the Potency in [12] was 2.66 µM (active).
Consider `C=C1[C@H](CO)[C@@H](O)C[C@@H]1n1cnc2c(=O)[nH]c(N)nc21`, for which the Potency entry in test [1], in test [4], in test [16], in [17], in test [5] and in test [18] was “inactive” throughout. Also, the Potency result (in test [10]; in test [14]; with Aromatase (Homo sapiens)) was “inactive” in each case. Further, the results for the Potency in test [15] and in [3] were 23.7 nM (active) and 33.5 nM (active), respectively.
`CNC(=O)C[C@@H](N)C(=O)N[C@@H](C(=O)N[C@@H]1C(=O)N2[C@@H]1SC(C)(C)[C@@H]2C(=O)O)c1ccc(O)cc1`: the Potency result in test [1], in test [2], in test [3], in test [4], in test [5] and in test [6] was “inactive” each time. Also, the Potency entry in test [9], in [10], in [11], in [12], in test [13] and in [14] was “inactive” in each case. Moreover, the Potency result in the test with Aromatase (Homo sapiens) was “inactive”.
Regarding `C=CC[N+]1([C@H]2C[C@H]3[C@@H]4CC[C@H]5C[C@H](O)[C@@H](N6CCOCC6)C[C@]5(C)[C@H]4CC[C@]3(C)[C@H]2OC(C)=O)CCCC1`, the Potency result in test [1], in test [15], in [3], in [4], in test [5] and in test [6] was “inactive” each time. Also, the Potency result in test [7], in [8], in test [9], in [10], in test [11] and in [13] was “inactive” each time. Also, the Potency entry (in test [14]; with Aromatase (Homo sapiens)) was “inactive” each time. Besides, the Potency in [12] was 26.6 µM (active).
Consider `O=C(O)COc1ccc(C(=O)c2cccs2)c(Cl)c1Cl`, for which the Potency entry in [1], in test [15], in test [3], in test [4], in test [17] and in test [5] was “inactive” in each case. Further, the Potency entry in test [18], in test [6], in [7], in test [8], in [9] and in [10] was “inactive” in each case. Moreover, the Potency entry (in test [11]; in [12]; in test [13]; in test [14]; with Aromatase (Homo sapiens)) was “inactive” throughout.
In the case of `CC(CNC(=O)c1cccnc1)NC(=O)c1cccnc1` (centres undefined), the Potency entry in test [1], in test [2], in test [3], in test [4], in test [5] and in test [6] was “inactive” throughout. Besides, the Potency result (in test [7]; in [8]; in test [10]; in test [14]; with Aromatase (Homo sapiens)) was “inactive” each time.
On to `O=C1CCCCCCCCCCCCCC1`, for which the Potency entry in test [1], in test [2], in test [4], in test [5], in test [8] and in test [9] was “inactive” throughout. Besides, the Potency entry in test [10], in [11], in test [12], in test [13] and in [14] was “inactive” each time.
For `CC1(C)S[C@@H]2[C@H](NC(=O)[C@H](N)c3ccc(O)cc3)C(=O)N2[C@H]1C(=O)O`, the Potency result in [1], in test [15], in [3], in test [4], in test [16] and in test [17] was “inactive” throughout. The Potency entry in test [5], in test [6], in test [7], in [8], in [10] and in test [14] was “inactive” each time. Further, the Potency entry with Aromatase (Homo sapiens) was “inactive”.
As for `CC(C)=CCC/C(C)=C/CC/C(C)=C/CC/C(C)=C/CC1=C(C)C(=O)c2ccccc2C1=O`, the Potency result in [1], in test [4], in test [5], in test [6], in [7] and in test [8] was “inactive” each time. For the same molecule, the Potency result (in test [9]; in test [10]; in test [11]; in test [12]; in test [14]; with Aromatase (Homo sapiens)) was “inactive” each time. The Potency is 29.8 µM (active) and 10.6 µM (active) in test [2]; “inactive and 9.44 µM (active)” in [13].
